Assay outcomes: PubChem BioAssay, National Center for Advancing Translational Sciences (NCATS)
Sampled rows, rich in hits. Any-hit rate of the full collection: about 1.1%.
PI4K2A inh: qHTS for small molecular inhibitors of PI4K2A | Phosphatidylinositol 4-kinase type 2-alpha (Homo sapiens), Q9BTU6 | purified PI4K2A, ADP-Glo luminescence, 1 h; hits give low values | activity change, negative = inhibition, % at 76.9 µM | hit rate 0.13% among 420,000 | AID 1346378, 2018; in the data active = activity change below about -50%; inconclusive = mostly about -30% to -49%;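 note: -100% = wells without enzyme as full effect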
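PI4K2A activity was measured by ADP-Glo luminescence: enzyme (4 ug/mL stock) and phosphatidylinositol (1.2 mM stock) in Tris pH 7.5/MgCl2/EGTA/Triton X-100 buffer were reacted with ATP (300 microM stock) for one hour at ambient temperature.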
TrxR1 substrate: qHTS Assay for Substrates of Mammalian Selenoprotein Thioredoxin Reductase 1 (TrxR1): qHTS | hit rate 0.01% among 390,000 | purified TrxR1 substrate turnover, NADPH consumption readout | Potency, µM (titrated, usually from 114 µM), for the others: top-dose activity change, negative = substrate turnover | Thioredoxin reductase 1, cytoplasmic (Rattus norvegicus), O89049 | AID 588456, 2011; note: potency is the fitted concentration of half-maximal effect; nearly all actives have a fitted effect of over 50% in size
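Rat TrxR1, dispensed at 90 nM, was prereduced with 400 uM NADPH (final) for 5 min at ~22 deg C, then incubated with compound 15 min before 400 uM selenite. A first-read NADPH fluorescence drop versus no-compound background flagged substrates.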
rTrxR1 inhibitor: qHTS Assay for Inhibitors of Mammalian Selenoprotein Thioredoxin Reductase 1 (TrxR1): qHTS. recombinant rTrxR1, NADPH fluorescence consumption, selenite substrate. Thioredoxin reductase 1, cytoplasmic (Rattus norvegicus), O89049. Potency, µM (series often up to 114 µM), inactives show top-dose activity change, negative = inhibition, usual class: inhibitors. hit rate 1% among 390,000; note: potency is the fitted concentration of half-maximal effect; nearly all actives have a fitted effect of over 65% in size
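Rat TrxR1 (90 nM in the dispensed reagent) was pre-reduced with 400 uM NADPH for 5 min at room temperature, then incubated with compound for 15 min. After 400 uM selenite was added, NADPH fluorescence (Ex 340/Em 450 nm) was followed for 8 min.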
GALK inhibitor: qHTS Assay for Inhibitors of Human Galactokinase (GALK); P51570; Purified GALK, Kinase-Glo residual ATP luminescence; Potency, µM (titrated, usually from 57.5 µM), inactives show at the top dose activity change, negative = inhibition, usual class: inhibitors; hit rate 0.007% among 270,000; AID 1868, 2009; note: potency is the fitted concentration of half-maximal effect
Target sequence (P51570 whole entry, looked up): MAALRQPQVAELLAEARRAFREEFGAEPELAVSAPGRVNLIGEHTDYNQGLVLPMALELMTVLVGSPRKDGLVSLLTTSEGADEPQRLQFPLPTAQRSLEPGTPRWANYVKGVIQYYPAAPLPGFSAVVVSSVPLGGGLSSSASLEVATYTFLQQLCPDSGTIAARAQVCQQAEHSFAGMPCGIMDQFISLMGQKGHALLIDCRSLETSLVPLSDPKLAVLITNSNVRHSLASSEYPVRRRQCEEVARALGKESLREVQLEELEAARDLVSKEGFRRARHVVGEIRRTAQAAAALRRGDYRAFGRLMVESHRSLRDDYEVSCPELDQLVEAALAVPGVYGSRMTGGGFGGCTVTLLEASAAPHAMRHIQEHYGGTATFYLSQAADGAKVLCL
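Quantitative HTS: GALK 5 nM, ATP 35 uM, galactose 100 uM, 1 h room temperature, then luciferase-based ATP detection.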
* = called active by the depositor; ? = inconclusive; . = no result shown; [ ] = remark or other dose. Unless noted, calls come from the whole dose curve; as a rule, active = well fitted curve in the direction sought with a large enough effect; inconclusive = small, poorly fitted or top-dose-only effect, or another doubt; inactive = no such curve, though single readings can be large; an effect the other way counts as inactive or inconclusive. Unless noted, % is set by controls: 0 for no effect and ±100 for the full control effect.

SMILES	PI4K2A inh	TrxR1 substrate	rTrxR1 inhibitor	GALK inhibitor
O=C(/C=C/c1ccco1)N(Cc1cccc(Br)c1)C1CCS(=O)(=O)C1 (stereo not given)	-15	9%[57.1 µM]	10µM*	.
O=C(O)c1cc(O)c2c(c1)[C@@H]([C@H]1c3cc(C(=O)O)cc(O)c3C(=O)c3c(O[C@@H]4O[C@H](CO)[C@@H](O)[C@H](O)[C@H]4O)cccc31)c1cccc(O[C@@H]3O[C@H](CO)[C@@H](O)[C@H](O)[C@H]3O)c1C2=O	-64*	-8%[57.1 µM]	?	.
COC(=O)CCC(=O)OC1(C)C(=O)C2=CN(c3ccc(OC)cc3)C(c3ccc(OC)cc3)=CC2=C(Br)C1=O (stereo not given)	-16	0%[57.1 µM]	7%[57.1 µM]	.
COC(=O)c1[nH]c(C)c(/C(O)=C2\C(=O)C(=O)N(CCCN3CCOCC3)C2c2ccccn2)c1C (stereo not given)	-4	-7%	25µM*	0%
CC1(C)Oc2ccc(C(=O)NC3CCCC3)cc2NC1=O	2	.	.	.
Cn1c(=NC(=O)c2ccco2)sc2ccccc21	-3	10%	2%[57.1 µM]	10%
O=C(O)C(Cc1ccccc1)N1C(=O)/C(=C/C=C/c2ccco2)SC1=S (stereo not given)	-28	-14%	20µM*	1%
O=S(=O)(c1ccc(NC(=S)Nc2ccc3c(c2)OCO3)cc1)N1CCOCC1	1	-5%	40µM*	1%
Cc1ccc2nc(-c3ccc(NC(=O)COc4ccc(Br)cc4Br)cc3)sc2c1	-4	41%	-7%	.
CC(=O)/C=C1\C(=O)N(C)c2ccccc21	-17	20%[57.1 µM]	30µM*	.
Cc1ccc(-n2nnnc2CCl)cc1	11	9%[57.1 µM]	14µM*	0%
O=C(CN1CCN(C(=O)c2ccco2)CC1)NCc1ccc(Cl)cc1	0	10%	14µM*	-2%
Cc1cc(C)nc(SCc2cc(=O)c(OC(=O)c3ccco3)co2)n1	9	14%	21%	0%
CN(C)[C@H]1CCN(c2ccc3c(c2)O[C@@H]2CCN(C2)S3(=O)=O)C1	-8	.	.	.
Cc1c(N)cccc1C(F)(F)F	2	.	.	.
CO/N=C1\CN(c2nc3c(cc2F)c(=O)c(C(=O)O)cn3C2CC2)CC1CN (stereo not given)	2	.	.	.
O=C(O)/C=C/C(=O)c1ccc2c(c1)NC(=O)CO2	-21	-3%[57.1 µM]	2.8µM*	1%
CN(Cc1ccc(F)cc1)C(=O)CN1C(=O)C2(OCCCO2)c2ccccc21	-4	.	.	.
O=C(Nc1nccs1)[C@@H]1CC=C[C@@H]2CCN(C3CCCCC3)C(=O)[C@@H]21	.	-3%	?	.
O=C(CCS(=O)(=O)c1nc(-c2cccs2)cc(C(F)(F)F)n1)Nc1ccc(F)c(Cl)c1	3	18%[2.29 µM]	?	.
Cc1cc2c(cc1C)C(=O)C(Br)=C(N)C2=O	-5	-9%	50µM*	.
Cc1c(C(=O)OCC(C)C)[nH]c2c1C(=O)CC(c1ccco1)C2 (stereo not given)	-9	-10%[57.1 µM]	-4%[57.1 µM]	-3%
CCCN1C(=O)c2ccc(C(=O)Nc3cc(C)ccc3O)cc2C1=O	-56*	4%[57.1 µM]	10%[57.1 µM]	2%
COc1cc(Nc2ccc(S(N)(=O)=O)cc2)c([N+](=O)[O-])nc1[N+](=O)[O-]	-5	-11%	3.2µM*	-3%
Cc1cc(C(=O)NCCC2=CCCCC2)c(C)o1	1	-7%	32µM*	0%
SMILES	PI4K2A inh	TrxR1 substrate	rTrxR1 inhibitor	GALK inhibitor
COc1ccc(C(=O)c2ccc(OC)c(Br)c2)cc1Br	-7	1%	40µM*	.
CCCCNC(=O)CS(=O)Cc1nc(-c2cccc(Cl)c2)oc1C (stereo not given)	3	8%[57.1 µM]	14µM*	0%
CCOC(=O)C1C(=O)C(C(=O)OCC)C(c2cccnc2)NC1c1cccnc1 (stereo not given)	4	22%[57.1 µM]	3.2µM*	1%
COc1cc2c(cc1OC)C(=O)CC2	-2	.	.	.
CCCOC(=O)c1ccc(NC(=O)C2C3C=CC(O3)C2C(=O)O)cc1 (stereo not given)	6	1%	40µM*	5%
Cc1ccc(C(=O)N/C(=C\c2cn(C)c3ccccc23)C(=O)NCCCN2CCOCC2)cc1	4	-7%	0%	5%
O=S1(=O)C=C(Sc2nc3ccccc3s2)c2ccccc21	-14	0%[57.1 µM]	2.5µM*	0%
COc1ccc(C2=NO[C@@H]3C(=O)N(c4ccc(C)cc4C)C(=O)[C@H]23)cc1OC	-3	13%	22µM*	-1%
CC(C)c1nnc(NC(=O)CCS(=O)(=O)c2nc(-c3cccs3)cc(C(F)(F)F)n2)s1	7	14%	35µM*	-1%
CCOc1ccccc1NC(=O)c1ccc(C(=O)Nc2ccccc2OCC)cc1	-2	-1%	-16%	.
O=S(=O)(/C(=C\c1ccc(C(F)(F)F)cc1)c1nc2ccccc2[nH]1)c1ccccc1	-16	-2%	4.5µM*	.
Cc1ccc2cc(CN(C(=O)c3ccco3)c3ccccc3C)c(=O)[nH]c2c1	9	16%[57.1 µM]	?	5%
CC(=O)O[C@@H]1CC2C3CCc4cc(OC(=O)c5ccccc5)ccc4C3CCC2(C)[C@H]1OC(C)=O (stereo not given in full)	3	.	.	.
Cc1ccc(NC(=O)/C=C/c2ccco2)cc1S(=O)(=O)N1CCCCCC1	-11	-1%	?	.
O=C(Nc1cccc(F)c1)/C(=C\c1cccnc1)NC(=O)c1ccco1	3	8%[57.1 µM]	7%[57.1 µM]	-3%
O=C1CCCN1CCC1CCN(C2CC(=O)N(Cc3ccc(N4CCCC4=O)cc3)C2=O)CC1 (stereo not given)	2	-8%	-8%	0%
Cn1c(-c2ccc(Br)o2)nc2ccccc21	-56*	5%[57.1 µM]	?	19%
Cc1ccc2cc(CN(Cc3nnnn3Cc3ccco3)CC3CCCO3)c(=O)[nH]c2c1C (stereo not given)	-30	-6%	25µM*	3%
CCSc1nc2c(c(-c3ccc(C)o3)c1C#N)CCCC2	9	-21%[11.4 µM]	13%[11.4 µM]	-4%
O=c1[nH]c2cc3c(cc2cc1CN(Cc1cccs1)Cc1nnnn1Cc1ccco1)OCCO3	-27	27%	16µM*	-3%
Cc1ccc(CN(C)C(=O)CCc2nc3sc4c(c3c(=O)[nH]2)CCCC4)o1	-4	-3%	50µM*	2%
CC(C)(C)OC(=O)N[C@@H](Cc1ccccc1)c1nnc(SCC(N)=O)o1	-1	-2%	21%	11%
O=C(N/C(=C\c1ccco1)C(=O)N1CCCC1CO)c1ccccc1 (stereo not given)	-6	-15%	40µM*	6%
Nc1ccc(-c2cnc[nH]2)cc1[N+](=O)[O-]	-51*	2%[57.1 µM]	-9%[57.1 µM]	4%
O=C(NCc1cccnc1)/C(=C/c1ccc(-c2ccc(Cl)cc2)o1)S(=O)(=O)c1ccccc1	3	-2%	5µM*	-5%
COc1ccc(OC)c(N/C=C/C(=O)c2ccccc2)c1	-52*	-16%	-14%	16%
CC(/C=N/NC(=O)CSc1nc2ccccc2n1C)=C\c1ccco1	-10	-13%	79µM*	0%
O=C1CC(c2ccc(Cl)cc2)CC(=O)N1	-1	.	.	.
Cc1ccccc1S(=O)(=O)NC(=O)C1(C)CCN1C(=O)Cc1ccc(C(C)(C)C)cc1 (stereo not given)	1	.	.	.
